Experimental data published in PubChem BioAssay AID504715 (Sanford-Burnham Center for Chemical Genomics, 2011).
The list shows a part of the results. Values without a mark were called inactive.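 Rule for the calls: active = compounds giving 40% or more inhibition at 20 µM in any one of the three replicates; inactive = the rest.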

Target: Uracil-DNA glycosylase (Escherichia coli (strain K12)) (UniProt P12295)
Test: uracil-DNA glycosylase inhibition, oligo cleavage readout – biochemical, single concentration, fluorescence, FAM/TAMRA oligo, counter-screen for APOBEC3G inhibitor project, confirmation (AID 504715);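 note: plate controls were DMSO wells with UDG and oligo for no effect and DMSO wells lacking both for full effect; inhibitors lower the FAM signal released by uracil excision and alkaline cleavage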
Conditions: UDG counterscreen, at 20 µM, active compounds read high

Uracil-DNA glycosylase (Escherichia coli (strain K12)), sequence (P12295 whole entry, looked up): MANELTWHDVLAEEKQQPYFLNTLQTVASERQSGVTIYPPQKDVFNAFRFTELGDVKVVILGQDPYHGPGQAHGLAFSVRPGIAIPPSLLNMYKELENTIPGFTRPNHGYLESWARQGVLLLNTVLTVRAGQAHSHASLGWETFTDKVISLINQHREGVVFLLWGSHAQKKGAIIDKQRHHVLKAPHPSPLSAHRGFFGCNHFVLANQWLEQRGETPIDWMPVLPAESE

| Compound | inhibition [%] |
| --- | --- |
| Cc1noc(C)c1CSc1nc2cc(S(=O)(=O)N3CCOCC3)ccc2o1 | 1.21 |
| CC(=O)N1CC[n+]2c(-c3ccc([N+](=O)[O-])cc3)csc21 | -1.28 |
| CC1=C/C(=N\OS(=O)(=O)c2ccccc2)C=CC1=O | 1.47 |
| Fc1ccc(Nc2nnns2)cc1 | 3.44 |
| S=c1[nH]nc(-c2cc(-c3ccccc3)n[nH]2)n1/N=C/c1c2ccccc2cc2ccccc12 | 7.23 |
| CCOC(=O)c1sc(=S)n2c1[nH]c(=O)c1ccc(C(=O)OC)cc12 | 1.35 |
| COc1ccc(OCc2nnc3n2N=C(c2ccccc2)C(CC(=O)O)S3)cc1 (stereo unspecified) | -3.19 |
| O=c1[nH]c2ccccc2n2c(-c3ccccc3)nnc12 | -5.75 |
| Cc1cc(-c2n[nH]c(=S)n2/N=C/c2ccco2)n[nH]1 | 2.12 |
| Fc1ccccc1/C=N/n1c(-c2cccnc2)n[nH]c1=S | 0.6 |
| Cc1ccc(S(=O)(=O)N(C)CC(=O)NCCc2c[nH]c3ccccc23)cc1 | -2.52 |
| CC(=O)N(C1=C(Cl)C(=O)c2ccccc2C1=O)c1ccc(C(=O)O)cc1 | -2.05 |
| Cc1ccc(NC(=O)c2sc3nc(N)c(C#N)cc3c2N)cc1 | -3.69 |
| S=c1[nH]nc(-c2ccncc2)n1/N=C/c1ccccc1Cl | -3.82 |
| Cc1cccc(-n2c(N)c(C(=O)N3CCN(C)CC3)sc2=S)c1 | -3.91 |
| Cc1ccc(C(=O)c2c(NC(=O)c3ccccc3)sc(C)c2C)cc1 | 2.57 |
| S=c1[nH]nc(-c2ccc(Cl)cc2)n1CC1CCCO1 (stereo unspecified) | 2.84 |
| O=C1CC(Sc2ncn[nH]2)C(=O)N1c1ccccc1 (stereo unspecified) | -0.97 |
| O=C(Cn1cnc([N+](=O)[O-])n1)NCCc1ccccc1 | 5.33 |
| COc1cccc(C(=O)CC(=O)C(=O)Nc2ccc([N+](=O)[O-])cc2C)c1 | 3.46 |
| Cc1n[nH]c(=S)n1/N=C/c1ccc(Br)o1 | -0.61 |
